Assay outcomes as filed in PubChem BioAssay.
Most compounds without a hit are left out; they make up all but 2.4% or so of the library.
TLR9-MyD88 block = blocks human TLR9 binding to MyD88; 340,000 compounds, 0.21% hits; CHO BLA complementation TLR9-MyD88, CCF4 FRET ratio; inhibition, % at 4.98 µM;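 active = inhibition above the mean over all tested compounds plus 3 SD, cut at about 21% in these data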
TLR4-MyD88 BLA = inhibitors of human TLR4-MyD88 binding; O00206+Q99836; HeLa CL3-4 TLR4/MyD88 BLA complementation, FRET ratio; inhibition, % at 8.4 µM; 200,000 compounds, 0.18% hits; in the data active = inhibition above about 25%
HSF1 activator = increases HSF-1 driven luciferase reporter signal; AID 504408; NIH3T3-HGL HSF-1 luciferase reporter, MG132, 8 h; 100% = twice DMSO control signal; 300,000 compounds, 1.7% hits; activation, % at 9 µM;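 active = mean replicate activation of at least 50% with a set share of replicates each reaching 50%; inconclusive = only one of those two conditions met; inactive = mean below 50% and too few replicates reaching it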
HSF1 inh = HSF1 inhibition | NIH3T3-HGL HSE-luciferase, MG132-induced, luminescence 8 h; stronger effect = lower value | activity change, negative = inhibition, % at 7.5 µM (by protocol) | 300,000 compounds, 0.77% hits | AID 2098;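 active = more than half of replicate wells show activity change below -50%, luminescence cut by over half; inconclusive = some wells, but at most half, below -50%; inactive = no replicate well below -50%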;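 also: luciferase reports HSF-1 transcriptional activity via heat shock element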
NOD2 RIPK2 PPI = blocks binding of human NOD2 to RIPK2; O43353; CHO BLA complementation NOD2-RIPK2, CCF4 ratio; inhibition, % at 4.98 µM; 360,000 compounds, 0.38% hits; in the data active = inhibition above about 21%
TLR4-MyD88 conf = confirmation of human TLR4-MyD88 binding inhibitors; HeLa CL3-4 BLA complementation, CCF4 FRET ratio; 350 compounds, 50% hits; inhibition, % at 8.4 µM; AID 941; shares compounds with TLR4-MyD88 BLA;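 active = mean inhibition across three repeat runs above about 25% carried over from the earlier screen, limit read from the data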
BLA inhibitor ct = counter-screen for TLR4-MyD88 inhibitors: beta-lactamase reporter inhibitors; shares compounds with TLR4-MyD88 BLA; HeLa BLA reporter, CCF4 FRET ratio; inhibition, % at 8.4 µM; 350 compounds, 63% hits;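 active = mean inhibition over three repeats above about 26% taken from the earlier screen, limit read from the data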;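 also: HeLa cells stably expressing beta-lactamase reporter as counterscreen for TLR4-MyD88 inhibitors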
TLR9-MyD88 conf = confirmation of human TLR9-MyD88 binding inhibitors. shares compounds with TLR9-MyD88 block. inhibition, % at 4.98 µM. 680 compounds, 51% hits. CHO TLR9/MyD88 BLA complementation, CCF4 FRET ratio;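 active = mean inhibition across three repeats above about 21% taken from the earlier screen, limit read from the data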;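 also: blue over green emission ratio reports constitutive TLR9 MyD88 association via BLA complementation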
BLA counter-1 = counter-screen for TLR9-MyD88 inhibitors: non-selective beta-lactamase inhibitors. shares compounds with TLR9-MyD88 block. CHO-BLA cells, CCF4 FRET ratio, BLA reporter. inhibition, % at 4.98 µM. 680 compounds, 7% hits;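 active = mean inhibition above a 50% cutoff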;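 also: counterscreen of TLR9-MyD88 hits on CMV-driven BLA in CHO-K1 cells; higher means less blue over green ratio so more BLA blockade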
TLR9 CHO tox = counter-screen for TLR9-MyD88 inhibitors: cytotoxicity in CHO cells; shares compounds with TLR9-MyD88 block; luminescence; inhibition, % at 4.98 µM; 680 compounds, 39% hits; AID 588336; in the data active = inhibition above about 11%
NOD2 RIPK2 conf = NOD2-RIPK2 interaction inhibition confirmed; shares compounds with NOD2 RIPK2 PPI; CHO cells, NOD2-RIPK2 BLA complementation, CCF4 FRET; inhibition, % at 4.98 µM; 1,200 compounds, 70% hits;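 active = mean inhibition across replicates above a set limit taken from the earlier primary screen, cut at about 21% in these data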
BLA counter-2 = counter-screen for NOD2-RIPK2 interaction inhibitors: BLA reporter; 1,200 compounds, 57% hits; shares compounds with NOD2 RIPK2 PPI; inhibition, % at 4.98 µM; CHO BLA reporter, CCF4 FRET ratio, counterscreen;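 active = mean inhibition above the low-control mean inhibition plus three low-control SD, cut at about 11% in these data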
A number is an active result.

`CCN1CCc2c(sc(NC(=O)Nc3ccc(Cl)c(Cl)c3)c2C(N)=O)C1` gave TLR9-MyD88 block 48, TLR4-MyD88 BLA 35, NOD2 RIPK2 PPI 41, TLR4-MyD88 conf 38, BLA inhibitor ct 60, TLR9-MyD88 conf inactive, BLA counter-1 inactive, TLR9 CHO tox 20, NOD2 RIPK2 conf 24 and BLA counter-2 30.
Screening CCc1nnc(NC(=O)c2cccc(S(=O)(=O)N3CCCC3)c2)s1 returned TLR9-MyD88 block inactive, HSF1 activator inactive, HSF1 inh inactive and NOD2 RIPK2 PPI inactive.
Screening Cc1cccc2cc(C(c3nnnn3C(C)(C)C)N(Cc3ccco3)CC3CCCO3)c(=O)[nH]c12 (centres undefined) returned TLR9-MyD88 block inactive, TLR4-MyD88 BLA inactive, HSF1 activator inactive, HSF1 inh inactive and NOD2 RIPK2 PPI inactive.
For CC1CCCCC1NC(=O)CN1C(=O)c2cccc(N)c2C1=O (centres undefined) the results were TLR9-MyD88 block 38, TLR4-MyD88 BLA 33, HSF1 activator inactive, HSF1 inh inactive, NOD2 RIPK2 PPI 47, TLR4-MyD88 conf 33, BLA inhibitor ct 52, TLR9-MyD88 conf inactive, BLA counter-1 inactive, TLR9 CHO tox inactive, NOD2 RIPK2 conf 42 and BLA counter-2 48.
`COc1cc(/C=N\Nc2nc3ccccc3o2)cc(OC)c1OC` gave TLR9-MyD88 block inactive, TLR4-MyD88 BLA inactive, HSF1 activator inactive, HSF1 inh inactive and NOD2 RIPK2 PPI inactive.
Screening CCCCNC(=O)CN1C(=O)c2cccc(N)c2C1=O returned TLR9-MyD88 block 38, TLR4-MyD88 BLA 38, HSF1 activator inactive, HSF1 inh inactive, NOD2 RIPK2 PPI 45, TLR4-MyD88 conf 27, BLA inhibitor ct 48, TLR9-MyD88 conf inactive, BLA counter-1 inactive, TLR9 CHO tox inactive, NOD2 RIPK2 conf 45 and BLA counter-2 48.
For N#C/C(=C/c1ccc(-c2ccc(S(N)(=O)=O)cc2)o1)c1nc2ccccc2s1 the results were TLR9-MyD88 block 47, TLR4-MyD88 BLA 46, NOD2 RIPK2 PPI 39, TLR4-MyD88 conf 46, BLA inhibitor ct 75, TLR9-MyD88 conf 46, BLA counter-1 inactive, TLR9 CHO tox 24, NOD2 RIPK2 conf 71 and BLA counter-2 71.
CCCCCCCCn1c2c(c(=N)c3ccccc31)CCC2 was read as TLR4-MyD88 BLA 35, HSF1 activator inactive, HSF1 inh inactive, NOD2 RIPK2 PPI 21, TLR4-MyD88 conf inactive, BLA inhibitor ct 28, NOD2 RIPK2 conf inactive and BLA counter-2 inactive.
Cc1ccc(NC(=O)CN(C)C(=O)Cn2ncc(Cl)c(Cl)c2=O)cc1 was read as TLR9-MyD88 block inactive, TLR4-MyD88 BLA 32, HSF1 activator 52, HSF1 inh inactive, NOD2 RIPK2 PPI 25, TLR4-MyD88 conf inactive, BLA inhibitor ct inactive, NOD2 RIPK2 conf 23 and BLA counter-2 inactive.
For O=C1c2cccc3c(N4CCCCC4)ccc(c23)C(=O)N1c1ccccc1O the results were TLR9-MyD88 block 49, TLR4-MyD88 BLA 28, HSF1 activator inactive, HSF1 inh inactive, NOD2 RIPK2 PPI 52, TLR4-MyD88 conf 26, BLA inhibitor ct 39, TLR9-MyD88 conf 32, BLA counter-1 inactive, TLR9 CHO tox inactive, NOD2 RIPK2 conf 60 and BLA counter-2 66.
CNC(=O)COC(=O)c1ccccc1C(=O)c1ccc(Cl)c([N+](=O)[O-])c1 was read as TLR9-MyD88 block 25, TLR4-MyD88 BLA 32, HSF1 activator inconclusive, HSF1 inh inconclusive, NOD2 RIPK2 PPI 24, TLR4-MyD88 conf inactive, BLA inhibitor ct inactive, TLR9-MyD88 conf 23, BLA counter-1 inactive, TLR9 CHO tox inactive, NOD2 RIPK2 conf 53 and BLA counter-2 inactive.
For CCCN1C(=O)/C(=C/c2ccc(N3CCCC3)c(C)c2)NC1=S the results were TLR9-MyD88 block 35, TLR4-MyD88 BLA 37, HSF1 activator inactive, HSF1 inh inactive, NOD2 RIPK2 PPI 35, TLR4-MyD88 conf 37, BLA inhibitor ct 69, TLR9-MyD88 conf 26, BLA counter-1 inactive, TLR9 CHO tox inactive, NOD2 RIPK2 conf 49 and BLA counter-2 55.
Cc1ccc(NC2=Nc3ccccc3N3C2=Nc2c(c(C)nn2-c2ccccc2)C3c2ccc(O)c(O)c2)cc1 (centres undefined) was read as TLR9-MyD88 block 66, TLR4-MyD88 BLA 51, NOD2 RIPK2 PPI 66, TLR4-MyD88 conf 53, BLA inhibitor ct 84, TLR9-MyD88 conf 59, BLA counter-1 66, TLR9 CHO tox inactive, NOD2 RIPK2 conf 74 and BLA counter-2 81.
For CC(=O)C1=NN(c2ccccc2)C(c2ccc3c(c2)OCO3)N1c1ccccc1 (centres undefined) the results were TLR9-MyD88 block inactive, TLR4-MyD88 BLA 28, HSF1 activator inactive, HSF1 inh inactive, NOD2 RIPK2 PPI 21, TLR4-MyD88 conf inactive, BLA inhibitor ct 36, NOD2 RIPK2 conf 39 and BLA counter-2 49.
`O=C(CC(Sc1ccc(Br)cc1)C(=O)O)c1ccc(F)cc1` (centres undefined) gave TLR9-MyD88 block inactive, HSF1 activator inactive, HSF1 inh inactive and NOD2 RIPK2 PPI inactive.
`COc1ccc(-c2cc(COc3ccccc3)on2)cc1` gave TLR9-MyD88 block inactive, TLR4-MyD88 BLA inactive, HSF1 activator inactive, HSF1 inh inactive and NOD2 RIPK2 PPI inactive.
Cn1c(-c2c(N)n(-c3ccccc3)c3nc4ccccc4nc23)nc2ccccc21 was read as TLR9-MyD88 block 47, TLR4-MyD88 BLA 54, HSF1 activator inactive, HSF1 inh inactive, NOD2 RIPK2 PPI 55, TLR4-MyD88 conf 49, BLA inhibitor ct 76, TLR9-MyD88 conf 42, BLA counter-1 inactive, TLR9 CHO tox 12, NOD2 RIPK2 conf 71 and BLA counter-2 73.
For CCCn1ncc(CN2CCC(C(=O)Nc3cccc(-c4cccc(F)c4)c3)CC2)c1C the results were TLR9-MyD88 block inactive, HSF1 activator inactive, HSF1 inh inactive and NOD2 RIPK2 PPI inactive.
For C[C@H]1CN(S(=O)(=O)C(C)(C)C)[C@H](CCO)/C1=C\c1ccccc1 the results were TLR9-MyD88 block inactive and NOD2 RIPK2 PPI inactive.
